In one experiment the target is Albumin (Bos taurus) (UniProt P02769). Put plainly: compounds binding labelled BSA control protein – biochemical, small-molecule microarray, Alexa647 label, 635/667 nm fluorescence, artefact control for SMM control protein annotation, profiling panel (AID 1118).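 Further: score merges 667 nm emission intensity and signal-to-noise per printed compound spot.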 The conditions noted are these: BSA-A647 binding, fluorescence 635 nm, higher = more signal.
Experiment [1] is described as follows: probe aXIP binding to arrayed compounds – biochemical, NeuroSMM set, 635/667 nm fluorescence, primary screen (AID 1119).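 Further: probe is the protein aXip251-270 applied at 1 µg/mL to compound-printed slides; binding of probe to printed compounds measured as 667 nm fluorescence plus signal to noise.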 The conditions noted are these: small-molecule microarray, higher = more signal, called active from +8 up or from −8 down.
A short description of experiment [2]: probe aNOTCH3 binding on compound microarray – biochemical, small-molecule microarray, 635/667 nm fluorescence, primary screen (AID 1120).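 Further: probe is a biotin-tagged antibody raised against NOTCH3 rather than NOTCH3 protein; score merges spot fluorescence near 667 nm with spot signal to noise.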 The conditions noted are these: higher = more signal.
A short description of experiment [3]: probe aNOTCH2 binding on compound microarray – biochemical, small-molecule microarray, 635/667 nm fluorescence, primary screen (AID 1121).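 Further: score merges feature fluorescence read at 667 nm with its signal to noise.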 The settings on record: higher = more signal.
Experiment [4] concerns the target Carbonic anhydrase 2 (Homo sapiens) (UniProt P00918). Put plainly: compounds binding carbonic anhydrase 2 – biochemical, small-molecule microarray, Alexa647-labelled CAII, profiling panel (AID 1122). The conditions noted are these: CAII-A647 binding fluorescence, higher = more signal.
Experiment [5] can be described thus: COS7 lysate on small-molecule microarray, probe aHis, 635 nm (AID 1123).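 Further: z-score combines 667nm fluorescence intensity with signal-to-noise per printed compound spot.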 The conditions noted are these: COS7 cell lysate, fluorescence, higher = more signal.
Experiment [6] in a line: probe aLAP1 signal on lysate-treated microarray – cell lysate, small-molecule microarray, COS7 lysate, primary screen (AID 1124).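 Further: lysate comes from COS7 cells expressing LAP1 and is applied at 0.3 µg/mL; score merges spot fluorescence near 667 nm with signal-to-noise over triplicate slides.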 The settings on record: probe aLAP1, fluorescence, higher = more signal.
Another experiment has as its system Sam68 (KHDRBS1). Put plainly: compounds binding KHDRBS1 protein – biochemical, small-molecule microarray, 635 nm fluorescence, primary screen (AID 1125).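 Further: score merges 667 nm channel intensity with signal to noise over triplicate slides.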 The conditions noted are these: higher = more signal.
Experiment [7] relates to Chordin-like protein 2 (CHRDL2). Put plainly: compounds binding chordin-like 2 – biochemical, small-molecule microarray, 635 nm fluorescence, primary screen (AID 1126).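 Further: printed compound slides probed with Chrdl2 protein at 4 µg/mL for 1 h at 4 C; score merges 667 nm emission intensity with signal to noise over three replicate slides.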 The settings on record: fluorescence 635 nm, higher = more signal.
The target of experiment [8] is Concanavalin-A (Canavalia ensiformis) (UniProt P02866). Put plainly: compounds binding concanavalin A lectin – biochemical, small-molecule microarray, Alexa647 label, 635 nm, artefact control for SMM control protein annotation, primary screen (AID 1127).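 Further: z combines 667 nm emission intensity with signal-to-noise across three replicate slides.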 The settings on record: ConA-A647 binding fluorescence, higher = more signal.
Experiment [9] can be described thus: compounds binding Alexa647 anti-His antibody – biochemical, small-molecule microarray, 635 nm fluorescence, artefact control for SMM control protein annotation, primary screen (AID 1128).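 Further: score merges feature fluorescence with signal-to-noise for each printed compound spot.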 The conditions noted are these: higher = more signal.
The subject of experiment [10] is Human papillomavirus type 1a E7 protein (residues 1-88). Put plainly: HPV1a E7 small-molecule binders, primary screen, biochemical, small-molecule microarray, residues 1-88, 635 nm (AID 1129). The conditions noted are these: small-molecule microarray binding, fluorescence 635 nm; higher = more signal.
In experiment [11] the target is Focal adhesion kinase 1 (Homo sapiens) (UniProt Q05397). Put plainly: PTK2 protein binding on printed compound slides – biochemical, small-molecule microarray, 635/667 nm fluorescence, BSA, DTT, primary screen (AID 1130).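 Further: composite of spot emission at 667 nm and signal to noise over triplicate slides.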 The settings on record: 635 nm fluorescence, higher = more signal.
Experiment [12] has as its system Fibrinogen (Alexa647-labelled). Put plainly: Alexa647-fibrinogen binding to printed small molecules – biochemical, small-molecule microarray, 635/667 nm fluorescence, artefact control for SMM control-protein annotation, profiling panel (AID 1131).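 Further: z-score merges 667 nm fluorescence with per-spot signal-to-noise over triplicate slides.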 The settings on record: fibrinogen-A647 binding fluorescence, higher = more signal.
Experiment [13] addresses Follistatin (Homo sapiens) (UniProt P19883). Put plainly: FST protein binding to printed compounds – biochemical, small-molecule microarray, 635/667 nm fluorescence, primary screen (AID 1132). The conditions noted are these: 635 nm fluorescence, higher = more signal.
For experiment [14], the target named is Fibroblast growth factor 2 (Homo sapiens) (UniProt P09038). Put plainly: basic fibroblast growth factor binding to printed compounds – biochemical, small-molecule microarray, 635/667 nm fluorescence, primary screen (AID 1133). The settings on record: FGF2, fluorescence 635/667, higher = more signal.
Experiment [15] is described as follows: JC-1 mitochondrial potential readout, lung cancer cells – cell-based, A549, JC-1 fluorescence, basal, 24 h, 100 nL, profiling panel (AID 1138).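 Further: A549 lung adenocarcinoma cells under basal conditions with no added stimulus; test concentration not given here.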 The settings on record: higher = more signal.
The next experiment deals with Lefty1. Put plainly: Lefty1 protein binding to printed compounds – biochemical, small-molecule microarray, 635/667 nm fluorescence, primary screen (AID 1139). The conditions noted are these: fluorescence 635/667, higher = more signal.
In experiment [16] the test system is wheat germ agglutinin (Triticum aestivum), Alexa647-labelled. Put plainly: Alexa647-WGA lectin binding to printed small molecules – biochemical, small-molecule microarray, 635/667 nm fluorescence, artefact control for SMM control-protein annotation, profiling panel (AID 1140).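 Further: score merges 667 nm feature emission with signal to noise over triplicate slides.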 The settings on record: WGA-A647 binding, 635 nm fluorescence, higher = more signal.
Experiment [17] addresses Luciferin 4-monooxygenase (Photinus pyralis) (UniProt P08659). Put plainly: inhibition of purified Photinus pyralis luciferase – biochemical, luminescence, purified enzyme, 2006 set, primary screen (AID 1141).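 Further: cell-free assay with purified firefly luciferase at 100 ng per well in PBS; test concentration not given here.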 The settings on record: purified firefly luciferase, SteadyGlo luminescence, 30 min; higher = more signal, called active from +8 up or from −8 down.

The structures appear in SMILES notation. Calls of active or inactive are those of the source.

Albumin (Bos taurus), sequence (P02769 whole entry, looked up): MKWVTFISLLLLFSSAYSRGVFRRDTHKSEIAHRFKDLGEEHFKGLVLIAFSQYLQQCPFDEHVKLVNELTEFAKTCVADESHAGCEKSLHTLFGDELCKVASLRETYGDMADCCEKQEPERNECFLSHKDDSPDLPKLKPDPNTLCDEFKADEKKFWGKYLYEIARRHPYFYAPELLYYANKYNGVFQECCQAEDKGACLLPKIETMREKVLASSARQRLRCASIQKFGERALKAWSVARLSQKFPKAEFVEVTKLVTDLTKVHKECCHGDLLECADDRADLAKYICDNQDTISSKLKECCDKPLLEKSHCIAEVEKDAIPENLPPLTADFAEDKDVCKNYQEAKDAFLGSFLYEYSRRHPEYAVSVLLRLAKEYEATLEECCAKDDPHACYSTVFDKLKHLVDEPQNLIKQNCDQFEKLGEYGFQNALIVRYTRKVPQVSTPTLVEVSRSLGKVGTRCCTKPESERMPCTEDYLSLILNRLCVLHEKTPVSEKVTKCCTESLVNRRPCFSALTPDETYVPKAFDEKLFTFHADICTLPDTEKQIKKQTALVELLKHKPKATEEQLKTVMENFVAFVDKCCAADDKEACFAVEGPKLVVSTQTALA
Fibroblast growth factor 2 (Homo sapiens), sequence (P09038 whole entry, looked up): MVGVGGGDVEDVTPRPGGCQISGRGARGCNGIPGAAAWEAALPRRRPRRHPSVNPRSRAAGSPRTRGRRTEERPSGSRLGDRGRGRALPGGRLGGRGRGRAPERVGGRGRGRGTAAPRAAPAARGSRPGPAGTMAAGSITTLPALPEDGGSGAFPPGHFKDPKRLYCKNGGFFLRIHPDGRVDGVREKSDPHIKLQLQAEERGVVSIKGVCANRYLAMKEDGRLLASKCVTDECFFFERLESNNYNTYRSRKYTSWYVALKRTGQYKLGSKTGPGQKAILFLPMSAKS
Luciferin 4-monooxygenase (Photinus pyralis), sequence (P08659 whole entry, looked up): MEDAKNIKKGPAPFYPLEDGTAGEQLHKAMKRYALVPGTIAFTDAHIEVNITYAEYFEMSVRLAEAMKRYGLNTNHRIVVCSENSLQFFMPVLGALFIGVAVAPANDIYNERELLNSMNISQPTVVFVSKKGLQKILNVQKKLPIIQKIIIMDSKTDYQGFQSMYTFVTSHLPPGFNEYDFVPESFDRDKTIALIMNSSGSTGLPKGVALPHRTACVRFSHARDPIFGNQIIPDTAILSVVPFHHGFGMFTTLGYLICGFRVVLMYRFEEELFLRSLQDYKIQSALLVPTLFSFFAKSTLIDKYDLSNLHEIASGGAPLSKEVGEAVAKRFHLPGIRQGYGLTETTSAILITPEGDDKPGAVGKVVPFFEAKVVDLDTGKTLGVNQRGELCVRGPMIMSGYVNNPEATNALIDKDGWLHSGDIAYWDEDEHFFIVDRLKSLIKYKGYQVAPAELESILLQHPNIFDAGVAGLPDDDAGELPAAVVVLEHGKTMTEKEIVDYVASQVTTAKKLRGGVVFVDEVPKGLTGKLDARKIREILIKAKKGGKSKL
Concanavalin-A (Canavalia ensiformis), sequence (P02866 whole entry, looked up): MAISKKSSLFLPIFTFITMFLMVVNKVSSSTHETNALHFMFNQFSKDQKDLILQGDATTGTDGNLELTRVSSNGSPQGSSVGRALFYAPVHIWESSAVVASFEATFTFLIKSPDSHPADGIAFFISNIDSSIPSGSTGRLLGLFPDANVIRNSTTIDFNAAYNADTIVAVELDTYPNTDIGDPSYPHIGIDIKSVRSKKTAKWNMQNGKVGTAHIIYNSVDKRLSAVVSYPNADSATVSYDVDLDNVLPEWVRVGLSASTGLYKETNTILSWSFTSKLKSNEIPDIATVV
Follistatin (Homo sapiens), sequence (P19883 whole entry, looked up): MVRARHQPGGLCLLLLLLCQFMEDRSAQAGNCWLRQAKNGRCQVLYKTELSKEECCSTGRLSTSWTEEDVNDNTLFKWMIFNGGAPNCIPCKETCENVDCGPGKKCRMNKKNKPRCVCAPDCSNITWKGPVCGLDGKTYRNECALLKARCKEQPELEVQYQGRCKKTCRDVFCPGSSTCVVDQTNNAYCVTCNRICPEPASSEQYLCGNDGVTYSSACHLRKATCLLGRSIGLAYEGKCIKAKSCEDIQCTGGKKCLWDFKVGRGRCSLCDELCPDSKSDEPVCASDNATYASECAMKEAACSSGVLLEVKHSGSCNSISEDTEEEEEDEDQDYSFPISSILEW
Focal adhesion kinase 1 (Homo sapiens), sequence (Q05397 whole entry, looked up): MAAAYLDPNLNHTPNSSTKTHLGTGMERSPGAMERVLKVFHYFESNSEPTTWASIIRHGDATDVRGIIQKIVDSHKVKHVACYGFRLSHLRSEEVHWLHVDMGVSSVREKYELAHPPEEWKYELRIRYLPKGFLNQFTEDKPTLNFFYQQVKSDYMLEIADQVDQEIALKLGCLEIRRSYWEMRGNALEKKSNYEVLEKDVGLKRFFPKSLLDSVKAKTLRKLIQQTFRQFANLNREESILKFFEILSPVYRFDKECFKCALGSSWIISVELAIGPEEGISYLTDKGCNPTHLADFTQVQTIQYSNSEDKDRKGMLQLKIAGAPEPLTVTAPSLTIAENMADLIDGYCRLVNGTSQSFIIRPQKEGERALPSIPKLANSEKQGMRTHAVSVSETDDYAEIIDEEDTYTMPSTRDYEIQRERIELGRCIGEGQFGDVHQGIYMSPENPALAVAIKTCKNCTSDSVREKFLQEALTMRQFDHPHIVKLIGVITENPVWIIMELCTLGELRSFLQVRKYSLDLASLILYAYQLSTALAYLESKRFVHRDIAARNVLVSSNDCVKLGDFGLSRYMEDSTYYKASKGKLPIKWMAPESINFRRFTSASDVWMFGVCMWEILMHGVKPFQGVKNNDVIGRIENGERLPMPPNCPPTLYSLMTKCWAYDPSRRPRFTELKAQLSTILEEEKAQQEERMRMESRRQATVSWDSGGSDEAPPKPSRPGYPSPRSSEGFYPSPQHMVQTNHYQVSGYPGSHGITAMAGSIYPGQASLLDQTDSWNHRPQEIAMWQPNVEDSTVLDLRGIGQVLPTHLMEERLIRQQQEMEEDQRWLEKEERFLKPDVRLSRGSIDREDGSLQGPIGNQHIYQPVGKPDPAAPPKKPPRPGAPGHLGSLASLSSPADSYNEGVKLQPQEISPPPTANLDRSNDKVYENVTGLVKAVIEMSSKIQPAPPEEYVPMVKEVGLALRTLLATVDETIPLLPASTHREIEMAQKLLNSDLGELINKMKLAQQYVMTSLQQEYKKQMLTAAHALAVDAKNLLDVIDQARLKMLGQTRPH

In the case of `C=C(/C(=C/C[C@@H](OC(C)=O)c1cccc(OCCO)c1)c1cc(C(=O)OC)ccc1OC)C(C)C`, the composite z-score is 0.805 with Albumin (Bos taurus); -0.0014 in experiment [2]; -0.177 in experiment [3]; 0.447 in experiment [4]; 0.206 in experiment [5]; 0.0418 in experiment [6]. Moreover, the composite z-score was 0.531 in the experiment on Sam68 (KHDRBS1); 0.0865 in experiment [7]; 0.574 in [8]; -0.422 in experiment [9]; 0.238 in [10]; 0.543 in experiment [11]. The composite z-score is -0.75 in experiment [12]; 1.12 in experiment [13]; 1.39 in [14]; 1.16 with Lefty1; 0.743 in experiment [16]. Besides, in [1], the composite Z-score is 0.142 (inactive). The z-score was 0.834 in experiment [15] and 0.0406 (inactive) in [17].

With `CC1CC/C=C\[C@H]2OC34C=CCN(C(C)C)C(=O)[C@H]3N(CCCCCCO)C(=O)[C@@H]4C2C(=O)O1` (stereo not given in full), the composite z-score with Albumin (Bos taurus) is -0.0272; in [2], -0.268; in experiment [3], -0.145; in [4], 0.889; in experiment [5] it was -0.63; in experiment [6], -0.0532. Besides, the composite z-score was -1.83 with Sam68 (KHDRBS1); -0.607 in experiment [7]; -0.594 in experiment [8]; -0.641 in [9]; -1.09 in experiment [10]; -0.278 in experiment [11]. The composite z-score was -1.25 in [12]; -0.583 in experiment [13]; -1.09 in experiment [14]; -0.547 in the experiment on Lefty1; -0.451 in experiment [16]. The composite Z-score in experiment [1] was -0.416 (inactive). The z-score was 0.378 in experiment [15] and -3.19 (inactive) in [17].

Turning to `CC(C)(C)N1CC=CC23O[C@@H]4C=CCCOC(=O)C4[C@H]2C(=O)N(CCO)[C@@H]3C1=O` (stereo not given in full), the composite z-score with Albumin (Bos taurus) was -0.0163; in experiment [2] it was -0.13; in [3] it was 0.226; in experiment [4], 0.282; in [5], -1.09; in experiment [6] it was -0.155. For the same molecule, the composite z-score was -0.889 in the experiment on Sam68 (KHDRBS1); -0.267 in experiment [7]; -1.39 in [8]; -0.513 in experiment [9]; -0.991 in experiment [10]; -0.541 in [11]. Also, the composite z-score is 0.0853 in experiment [12]; -0.607 in [13]; 0.23 in [14]; -0.551 in the experiment with Lefty1; -0.0465 in experiment [16]. Besides, the composite Z-score in experiment [1] was -0.391 (inactive). In addition, the z-score in experiment [15] was -0.845; in experiment [17] it was 0.0324 (inactive).

As for `COCCOC(=O)N1C(=O)[C@@]2(c3cc(C#CC4=CCCCC4)ccc31)[C@H](C(=O)N1CCCCCCC1)[C@H]1C(=O)O[C@H](c3ccccc3)[C@H](c3ccccc3)N1[C@@H]2c1ccc(O)cc1`, the composite z-score stood at 0.25 with Albumin (Bos taurus); 0.183 in experiment [2]; 0.103 in experiment [3]; 0.334 in [4]; 2.17 in [5]; 0.147 in experiment [6]. The composite z-score with Sam68 (KHDRBS1) is 1.25; in experiment [7], 0.277; in [8], 0.622; in experiment [9], -0.014; in experiment [10] it was 1.13; in [11] it was 0.701. Further, the composite z-score in experiment [12] is -0.0414; in [13], 1.12; in [14], 0.446; in the experiment on Lefty1 it was 0.486; in experiment [16] it was 0.436. Further, the composite Z-score in experiment [1] was 0.0769 (inactive). The z-score in [15] is 0.5; in experiment [17], -5.8 (inactive).

As for `COc1ccc(-c2cc3c(c(CCc4ccccc4)n2)[Si](C(C)C)(C(C)C)OC3)cn1`, the composite z-score is -0.0428 in the experiment with Albumin (Bos taurus); -0.152 in experiment [2]; -0.169 in experiment [3]; -0.173 in [4]; 0.132 in experiment [5]; -0.376 in experiment [6]. For the same molecule, the composite z-score with Sam68 (KHDRBS1) is -0.296; in experiment [7], 0.105; in [8], -0.0689; in [9], 0.0933; in experiment [10], -0.765; in experiment [11] it was -0.192. Further, the composite z-score is -0.284 in experiment [12]; 0.323 in experiment [13]; -0.025 in experiment [14]; 0.496 in the experiment on Lefty1; -0.289 in experiment [16]. The composite Z-score in [1] was 0.147 (inactive). Moreover, the z-score in experiment [15] is -0.585; in [17], 1.17 (inactive).

For `NC(=O)NCC#Cc1ccc2c(c1)[C@]1(C(=O)N2)[C@H](C(=O)O)[C@H]2C(=O)O[C@H](c3ccccc3)[C@H](c3ccccc3)N2[C@@H]1c1ccc(OCCO)cc1`, the composite z-score with Albumin (Bos taurus) is 0.351; in experiment [2], -0.161; in [3] it was -0.143; in experiment [4], 0.355; in experiment [5] it was 0.822; in experiment [6], 0.613. Moreover, the composite z-score in the experiment on Sam68 (KHDRBS1) was determined as 1.27; in experiment [7] it was 0.241; in experiment [8], 0.962; in experiment [9], 0.894; in [10], 0.643; in experiment [11], 0.116. Also, the composite z-score is 0.57 in experiment [12]; 1.18 in [13]; 0.239 in experiment [14]; 0.183 with Lefty1; 0.553 in [16]. The composite Z-score in experiment [1] was -0.131 (inactive). Besides, the z-score was -0.765 in experiment [15] and -2.23 (inactive) in [17].

Values taken from PubChem BioAssay.
